Screens (PubChem)
DAX1 inh-1: DAX1 (NR0B1) inhibitors, primary screen, cell-based, HEK293, Gal4-DAX1, luciferase luminescence | HEK293 Gal4-DAX1 luciferase reporter | inhibition, % at 6.75 µM | hit rate 0.99% among 340,000 | AID 504766, 2011;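 active means inhibition above the mean over all tested compounds plus 3 SD, cut at about 4.2% in these data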;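 further: inhibition shows as a rise in luminescence from relieved DAX1 repression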
DAX1 inh-2: DAX1 (NR0B1) inhibitors on StAR promoter, primary screen, cell-based, luminescence, SF-1 (NR5A1), full-length DAX-1 | AID 652010, 2013 | hit rate 1.1% among 370,000 | inhibition, % at 6.8 µM | HEK293T StAR-luciferase reporter, SF-1/DAX-1 repression relief;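 active means inhibition above the mean over all tested compounds plus 3 SD, cut at about 3.6% in these data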;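 further: higher inhibition means more luminescence from relief of DAX-1 repression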
ssDAF12 agonist: S. stercoralis DAF-12 nuclear receptor activators, primary screen, cell-based, luminescence, HEK293, GRIP1 co-expression, lit1-tk-luc. hit rate 1% among 370,000. Nuclear hormone receptor DAF-12 (Strongyloides stercoralis). activation, % at 6.8 µM. AID 652126, 2013. HEK293 ssDAF-12/GRIP1 lit1-tk-luc reporter; % of 3 µM dafachronic acid response;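 active means activation above the mean over all tested compounds plus 3 SD, cut at about 0.9% in these data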
hcDAF-12 act: H. contortus DAF-12 nuclear receptor activators, primary screen, cell-based, luminescence, HEK293, lit1-tk-luc reporter | activation, % at 6.8 µM | hit rate 1.4% among 370,000 | AID 652067, 2013 | HEK293 hcDAF-12 lit1-tk-luc reporter; 0% DMSO, 100% Δ7-dafachronic acid;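 active means activation above the mean of all tested compounds plus 3 SD, cut at about 5.5% in these data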
hgDAF-12 ag: H. glycines DAF-12 receptor agonists, primary screen, cell-based, luminescence, HEK293, GAL4 fusion, UAS-luciferase; Nuclear hormone receptor DAF-12 (Heterodera glycines), GAL4 fusion; activation, % at 6.8 µM; hit rate 1.8% among 370,000; HEK293 GAL4-hgDAF12 UAS-luciferase reporter, agonist luminescence; normalized to butyrate control;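 active means activation above a cutoff set at the mean of all screened compounds plus 3 SD, cut at about 10% in these data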
DAX1 conf: DAX1 (NR0B1) inhibitors relieving SF-1 repression, confirmation, cell-based, luminescence, HEK293T, full-length DAX-1, SF-1 activated StAR promoter; shares compounds with DAX1 inh-2; HEK293T StAR-promoter luciferase reporter, SF-1/DAX-1 repression; inhibition, % at 6.8 µM; hit rate 87% among 2,400; AID 652134, 2013;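 active means inhibition above the average of every tested compound plus 3 SD, cut at about 3.8% in these data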
SF1 AF2mut Luc: StAR reporter signal changes without DAX1, counter-screen for DAX1 inhibitor project, cell-based, luminescence, AF-2 mutant SF-1, transactivation | shares compounds with DAX1 inh-2 | HEK293 StAR-luciferase, SF-1 AF2 mutant | inhibition, % at 6.8 µM | hit rate 78% among 2,400 | AID 652136, 2013;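 active means inhibition above the mean of all tested compounds plus 3 SD, cut at about 3% in these data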
LXR ag: LXR agonists, Gal4 luciferase reporter, confirmation, counter-screen for hcDAF-12 agonist project, cell-based, luminescence, HEK293, H. contortus campaign; shares compounds with hcDAF-12 act; activation, % at 6.8 µM; 3,400 tested, under 10 active; HEK293 Gal4-LXR tk-luc reporter, 24 h; normalized: DMSO 0%, positive control 100%; AID 743027, 2013;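 active means mean percent activation of the reporter above a cutoff set as the average over tested compounds plus their standard deviation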
Target sequence (P55055 whole entry, looked up, the tested form may be a part): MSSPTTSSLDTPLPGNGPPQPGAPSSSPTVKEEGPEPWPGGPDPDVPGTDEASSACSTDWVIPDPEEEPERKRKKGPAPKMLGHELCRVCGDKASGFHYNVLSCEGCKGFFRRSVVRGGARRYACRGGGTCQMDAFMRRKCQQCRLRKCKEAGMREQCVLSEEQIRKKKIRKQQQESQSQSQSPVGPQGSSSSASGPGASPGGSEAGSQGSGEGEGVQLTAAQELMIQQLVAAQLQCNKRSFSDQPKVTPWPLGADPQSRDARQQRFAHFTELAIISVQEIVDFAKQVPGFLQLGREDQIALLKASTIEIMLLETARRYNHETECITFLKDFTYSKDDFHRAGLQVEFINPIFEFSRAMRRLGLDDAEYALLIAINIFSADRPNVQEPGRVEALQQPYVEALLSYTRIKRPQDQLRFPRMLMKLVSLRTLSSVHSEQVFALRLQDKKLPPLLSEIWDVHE
hcDAF12 conf: H. contortus DAF-12 receptor agonists, confirmation, cell-based, luminescence, HEK293, lit1-tk-luc, triplicate | shares compounds with hcDAF-12 act | HEK293 hcDAF-12 lit1-tk-luc reporter; % of Δ7-dafachronic acid response | activation, % at 6.8 µM | hit rate 61% among 3,400;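 active means mean activation across triplicate tests above the threshold derived from the earlier primary screen, cut at about 5.5% in these data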
hgDAF12 conf: H. glycines DAF-12 receptor agonists, confirmation, cell-based, luminescence, HEK293, GAL4-LBD fusion; AID 743050, 2013; HEK293 GAL4-hgDAF12 luciferase reporter, agonist mode; percent of butyrate response; activation, % at 6.8 µM; hit rate 80% among 3,300; shares compounds with hgDAF-12 ag;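 active means mean activation over triplicate wells above the hit cutoff derived from the earlier primary screen, cut at about 11% in these data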
LXRb DAF12 ctr: LXR agonists, Gal4 luciferase reporter, confirmation, counter-screen for hgDAF-12 agonist project, cell-based, luminescence, HEK293, H. glycines campaign. AID 743051, 2013. 3,300 tested, under 10 active. activation, % at 6.8 µM. shares compounds with hgDAF-12 ag. 24 h;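 active means mean activation of the triplicate above a set limit carried over from the primary screen, none filed active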
Numbers stand for hits. Sampled rows, rich in hits. Any-hit rate of the full collection: about 4.1%.

For Nc1c(-c2ccccc2)cnc2cc(-c3ccccc3)nn12 the results were DAX1 inh-1 5.6, DAX1 inh-2 6.0, ssDAF12 agonist 0.9, hcDAF-12 act inactive, hgDAF-12 ag 22, DAX1 conf 16, SF1 AF2mut Luc 7.7, hgDAF12 conf 26 and LXRb DAF12 ctr inactive.
Screening CCc1ccc(C2=NN(C(C)=O)C(c3ccco3)C2)cc1 (stereo not given) returned DAX1 inh-1 inactive, DAX1 inh-2 4.9, ssDAF12 agonist inactive, hcDAF-12 act inactive, hgDAF-12 ag 15.4, DAX1 conf 9.5, SF1 AF2mut Luc 5.5, hgDAF12 conf 15.0 and LXRb DAF12 ctr inactive.
For CCc1c(C)nc(SCC(N)=O)c(C#N)c1C the results were DAX1 inh-1 inactive, DAX1 inh-2 inactive, ssDAF12 agonist inactive, hcDAF-12 act inactive and hgDAF-12 ag inactive.
Screening COc1ccc(-c2coc3cc(OC)ccc3c2=O)cc1 returned DAX1 inh-1 inactive, DAX1 inh-2 5.8, ssDAF12 agonist inactive, hcDAF-12 act inactive, hgDAF-12 ag 19, DAX1 conf 12, SF1 AF2mut Luc 7.0, hgDAF12 conf 13 and LXRb DAF12 ctr inactive.
Cc1ccc(NC(=O)COC(=O)c2cccnc2)cc1 was read as DAX1 inh-1 inactive, DAX1 inh-2 inactive, ssDAF12 agonist inactive, hcDAF-12 act inactive and hgDAF-12 ag inactive.
For CCOc1ccc(/C=C\C(C)=N\O)cc1 the results were DAX1 inh-1 inactive, DAX1 inh-2 4.9, ssDAF12 agonist inactive, hcDAF-12 act inactive, hgDAF-12 ag 14, DAX1 conf 8.2, SF1 AF2mut Luc 6.9, hgDAF12 conf 13 and LXRb DAF12 ctr inactive.
`CC(=O)N1N=C(c2ccc(C)cc2)CC1c1ccco1` (stereo not given) gave DAX1 inh-1 inactive, DAX1 inh-2 inactive, ssDAF12 agonist inactive, hcDAF-12 act inactive and hgDAF-12 ag inactive.
Screening CC1CCN(c2ncnc3c2cnn3-c2ccccc2)CC1 returned DAX1 inh-1 inactive, DAX1 inh-2 7.7, ssDAF12 agonist inactive, hcDAF-12 act inactive, hgDAF-12 ag 14.7, DAX1 conf 14.4, SF1 AF2mut Luc 12.1, hgDAF12 conf 13.7 and LXRb DAF12 ctr inactive.
